From PubChem BioAssay AID687026 (Broad Institute, 2013)
Entries with a potency or affinity are not part of this list. Active and inactive are the calls of the source. How the calls were made is not given here.

Assay: CEM21 cell cytotoxicity, dose response, cytotoxicity control, plate reader, dry powder (AID 687026)
Details: CEM21 cells cytotoxicity; series mostly up to 35 µM; activity change, negative = cytotoxicity: at the top concentration

SMILES | activity change, negative = cytotoxicity | outcome
Cc1noc(C)c1S(=O)(=O)Nc1cccc2c1O[C@@H](CN(C)Cc1ccc(C(F)(F)F)cc1)[C@@H](C)CN([C@@H](C)CO)C2=O | -1.12% (inactive) | –
CO[C@@H]1CN(C)C(=O)c2ccc(NC(=O)Nc3cccc(F)c3)cc2OC[C@@H](C)N(C(=O)Nc2cccc(F)c2)C[C@H]1C | -9.29% (inactive) | –
O=S(=O)(NCc1ccncc1)c1ccc2c(c1)OCCO2 | -5.34% (inactive) | –
C[C@H]1CCCCO[C@@H](CN(C)Cc2ccncc2)[C@@H](C)CN([C@@H](C)CO)C(=O)c2cc(NC(=O)Nc3ccccc3)ccc2O1 | -4.58% (inactive) | –
Cc1noc(C)c1S(=O)(=O)Nc1cccc2c1O[C@H](CN(C)Cc1ccc(C(F)(F)F)cc1)[C@@H](C)CN([C@@H](C)CO)C2=O | -1.88% (inactive) | –
CCOc1ccc(S(=O)(=O)NCc2ccccn2)cc1 | – | inactive
Cc1noc(C)c1S(=O)(=O)Nc1cccc2c1O[C@@H](CN(C)Cc1ccc(C(F)(F)F)cc1)[C@H](C)CN([C@H](C)CO)C2=O | 4.5% (inactive) | –
Cc1noc(C)c1S(=O)(=O)Nc1cccc2c1O[C@H](CN(C)Cc1ccc(C(F)(F)F)cc1)[C@H](C)CN([C@H](C)CO)C2=O | -7.43% (inactive) | –
COc1ccc(S(=O)(=O)NCc2ccncc2)cc1OC | -6.11% (inactive) | –
Cc1ccc(S(=O)(=O)N(C)C[C@@H]2Oc3ccc(NS(=O)(=O)c4c(C)noc4C)cc3CC(=O)N([C@H](C)CO)C[C@@H]2C)cc1 | 0.887% (inactive) | –
CCCC#Cc1ccc2c(c1)O[C@@H](CN(C)S(=O)(=O)c1cccc(F)c1)[C@@H](C)CN([C@H](C)CO)S2(=O)=O | -4.86% (inactive) | –
CCOc1ccc(OCC)c(S(=O)(=O)NCc2ccncc2)c1 | – | inactive
Cc1noc(C)c1S(=O)(=O)Nc1cccc2c1O[C@@H](CN(C)Cc1ccc(C(F)(F)F)cc1)[C@H](C)CN([C@@H](C)CO)C2=O | -0.13% (inactive) | –
CC(=O)Nc1ccc(NC(=O)CN(c2ccc(C34CC5CC(CC(C5)C3)C4)cc2)S(C)(=O)=O)cc1 | -30.8% (inactive) | –
CCOc1ccc(S(=O)(=O)NCc2ccccc2)cc1 | -11.5% (inactive) | –
Cc1noc(C)c1S(=O)(=O)Nc1cccc2c1O[C@H](CN(C)Cc1ccc(C(F)(F)F)cc1)[C@@H](C)CN([C@H](C)CO)C2=O | 4.39% (inactive) | –
Cn1c(C(=O)N2CCN(c3nc4ccccc4s3)CC2)cc2sccc21 | -4.66% (inactive) | –
CC1(C)CC(NC(=O)C(=O)Nc2ccc(Cl)cc2)CC(C)(C)N1 | – | inactive
Cc1noc(C)c1S(=O)(=O)N(C)C[C@@H]1Oc2ccc(NC(=O)Nc3ccccc3)cc2CC(=O)N([C@@H](C)CO)C[C@@H]1C | -2.83% (inactive) | –
CCCn1nc(C(=O)Nc2ccc3nc(N4CCOCC4)sc3c2)ccc1=O | -11% (inactive) | –
CCOc1ccc(C)cc1S(=O)(=O)NCc1ccncc1 | -8.49% (inactive) | –
COc1ccccc1CCNCc1ccc(OC)c(OCc2ccccc2)c1 | -12.2% (inactive) | –
